# PKM2 act – increases activity of human pyruvate kinase M2; purified PKM2, Kinase-Glo ATP luminescence, activation; response scale: 0% is enzyme alone, no compound; Potency, µM (top dose mostly 57.5 µM), for the others: at the top dose activation, usual class: activators; hit rate 0.34% among 260,000; further: potency means the concentration at half of the fitted maximal effect; on the % scale 0 is the no-effect control and ±100 the full control effect; nearly all actives have a fitted effect of over 55% in size
#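 Kinase-Glo luminescence reports ATP generated from ADP (0.1 mM) and PEP (0.5 mM) by purified hPK-M2 after 1 h at room temperature, pH 7.2 imidazole buffer; intermediate enzyme activity allows detecting inhibitors and activators.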
# HTT ATP protect – Huntington cell model cytoprotection by ATP luminescence; AID 1471; Potency, µM (series often up to 56.4 µM), for inactives: cytoprotection (ATP increase), usual class: activators; hit rate 0.14% among 230,000; PC12 HTT-Q103 induced, cytoprotection, ATP luminescence, 40 h; further: potency means the concentration at half of the fitted maximal effect; % of control where 0% means no effect; nearly all actives have a fitted effect of over 45% in size
#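 PC12 cells stably carrying ecdysone-inducible Htt exon 1 (Q103)–GFP were induced with 100 nM tebufenozide (final) alongside library compounds in a dose series. Cytoprotection was scored as retained ATP by ATPlite luminescence.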
# GLA spleen mod – inhibits or activates alpha-galactosidase in human spleen homogenate. P06280. human spleen homogenate, 4MU-alpha-Gal fluorescence, 40 min. Potency, µM (titrated, usually from 80 µM), without a hit: top-dose activity change, negative = inhibition, usual class: inhibitors. hit rate 0.008% among 240,000. AID 2107;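 further: potency means the concentration at half of the fitted maximal effect; 0% = enzyme with vehicle and -100% = no enzyme basal signal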
#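 Human spleen homogenate (1 ug) as enzyme source, 4-methylumbelliferyl-alpha-D-galactopyranoside 1 mM final, citrate/phosphate pH 5.0 with 0.01% Tween-20. Compounds 40 min at 37C, NaOH/glycine stop; fluorescence Ex 365/Em 440, Hill-fit AC50.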
# GLA inh pH 4.5 – alpha-galactosidase A (human) inhibition, pH 4.5; P06280; purified enzyme, 4-MU-alpha-Gal fluorescence, pH 4.5; activity change, negative = inhibition, % at 105 µM; 230,000 tested, under 10 active; AID 1467;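 further: 0% = full activity with enzyme and -100% = basal without enzyme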
# Target sequence (P06280 whole entry, looked up): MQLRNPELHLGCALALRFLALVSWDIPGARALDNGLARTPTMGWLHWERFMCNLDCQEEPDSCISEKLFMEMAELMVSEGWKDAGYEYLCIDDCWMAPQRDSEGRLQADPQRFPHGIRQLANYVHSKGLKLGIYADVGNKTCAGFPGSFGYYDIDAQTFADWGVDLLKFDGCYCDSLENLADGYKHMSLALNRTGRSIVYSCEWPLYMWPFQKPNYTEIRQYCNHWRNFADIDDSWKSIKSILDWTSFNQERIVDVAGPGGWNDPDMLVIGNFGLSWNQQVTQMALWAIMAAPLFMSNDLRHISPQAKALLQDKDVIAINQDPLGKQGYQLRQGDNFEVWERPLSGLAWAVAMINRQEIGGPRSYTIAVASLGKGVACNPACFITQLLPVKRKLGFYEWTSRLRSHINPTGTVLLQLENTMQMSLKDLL
# HTT aggregate – inhibitors of mutant huntingtin aggregate formation in PC12 cells; PC12 HttQ103-GFP aggregates, Acumen cytometry, 40 h; Potency, µM (doses to about 46.1 µM), inactives show top-dose activity change, negative = inhibition, usual class: inhibitors; hit rate 1.1% among 220,000; AID 1688; further: potency means the concentration at half of the fitted maximal effect; on the % scale 0 is the no-effect control and ±100 the full control effect; nearly all actives have a fitted effect of over 60% in size
#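 Quantitative HTS on tebufenozide-induced (100 nM) PC12 cells stably expressing polyQ103 Huntingtin exon 1–GFP. Reduction of bright GFP aggregates, detected by laser scanning cytometry after lysis, identified actives across the titration.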
# * hit, by the source's call; ? = inconclusive; · = not tested or not shown; [ ] = another dose, or the depositor's remark. A selection: hits, their analogues and other compounds. The true share with any hit is near 1.2%. The call rests on the fitted dose curve; in most records, active means well fitted curve in the direction sought with a large enough effect; inconclusive means small, poorly fitted or top-dose-only effect, or another doubt; inactive means no such curve, though single readings can be large; an effect the other way counts as inactive or inconclusive.
SMILES,PKM2 act,HTT ATP protect,GLA spleen mod,GLA inh pH 4.5,HTT aggregate
O=C(O)[C@H](/C=C\c1ccccc1)c1ccccc1,·,-4.7%[10 µM],·,·,·
CCCCCCCCC[n+]1cccc2c3ccccc3ccc21,-1.9%,-70.0%,4.7%,13.7,2.51µM*
COc1ccccc1-c1nnc2sc(C3CCCCC3)nn12,4.6%,-4.9%,3.8%,0.2,-14.9%
COc1cc(C)c(S(=O)(=O)Nc2ccccc2F)cc1C,27.7%,-9.4%,1.0%,-5.5,2.8%
Cc1cc(NC(=O)CSc2nc3c(cc2C#N)CCCC3)no1,?,·,4.1%,1.4,1.3%
COc1ccccc1NC(=O)N1CCN(c2cc(-c3ccccc3)nc3ncnn23)CC1,0.0%,?,-1.1%,0.7,10µM*
Cc1cccc(Nc2nc(-c3c(C)nc4ccccn34)cs2)c1,4.3%,-46.9%,3.2%,-6.2,11.2µM*
O=C(c1cc(C(F)(F)F)cc(C(F)(F)F)c1)N1CCC2(CCCN(Cc3nccs3)C2)CC1,·,-35.3%,-8.0%,·,·
CN(C)S(=O)(=O)N1CCN(S(=O)(=O)c2ccc(F)cc2)CC1,18.4%,-7.6%,8.9%,-4.9,-13.7%
Cc1c(CNC2CCC(C)CC2)c(C(=O)O)c(C)n1Cc1ccccc1 (configuration not stated),-13.6%,-10.2%[10 µM],1.2%,0.4,-6.0%
O=[N+]([O-])c1ccc(O)c(Nc2ncnc3ccccc23)c1,-3.7%,-11.4%[10 µM],3.4%,-0.5,9.7%[9.22 µM]
Cc1ccc(-n2nnc3c(=O)n(CC(=O)OCc4ccccc4)cnc32)cc1,-14.9%,·,7.6%,-3.1,0.0028µM*
CCN1C(=O)[C@H]2[C@H]3[C@H](O)[C@H](O)C/C(=N/NC(=O)OCc4ccccc4)[C@@H]3CC[C@@H]2C1=O,·,-0.6%[10 µM],-2.5%[17.5 µM],·,·
O=c1[nH]c(=O)n(-c2ccc(F)cc2)c2c1C(C(F)(F)F)(C(F)(F)F)N=C(c1ccc(F)cc1)N2,1.0%,13.6%[10 µM],-2.8%,0.2,3.16µM*
CC(=O)c1cccc(NC(=O)Nc2cccs2)c1,16.4%,-11.7%,2.5%,1.6,12.6µM*
CN1/C(=C\C=N\NC(=O)c2ccccc2Br)C(C)(C)c2ccccc21,2.6%,-1.4%[10 µM],-0.8%,-21.0,11.2µM*
O=C(Nc1nnc(SCc2ccc(F)cc2)s1)C1CC(=O)N(Cc2ccccc2)C1 (configuration not stated),12.6µM*,11.5%[10 µM],1.4%,5.1,10.2%
COc1cccc(/C=N/NC(=O)CSc2nnc(C)n2-c2ccccc2)c1O,1.4%,-54.3%,-14.3%,-4.1,7.94µM*
CC1=CC(=O)C2=C(C)CC[C@@H]3[C@H](OC(=O)[C@H]3C)[C@H]12,·,-22.7%,·,·,·
C=C(C)COc1ccc(-c2n[nH]c(C)c2-c2ccc(Br)cc2)c(O)c1,-6.9%,-16.4%,5.7%,0.5,7.94µM*
Cc1ccc(C(=O)Nc2nnc(-c3ccco3)o2)cc1,-13.3%,-2.8%[10 µM],-8.4%,2.3,-10.7%
CC/C(=N\NC(=O)C(N)=O)c1ccccc1O,-7.8%,·,-9.7%,-2.9,10µM*
NC(CSCSCC(N)C(=O)O)C(=O)O (configuration not stated),·,·,3.0%,4.3,·
O=C(NCc1ccccn1)C1CCN(S(=O)(=O)c2cccs2)CC1,?,-18.0%,10.5%,-3.6,-22.5%
COc1ccc(NC2C[C@H]3CCCC(=O)N4CC[C@@H](C2)[C@@H]34)cc1 (some centres not stated),·,14.0%,5.5%[119 µM],-1.0,·
SMILES,PKM2 act,HTT ATP protect,GLA spleen mod,GLA inh pH 4.5,HTT aggregate
COc1cccc2c1[C@H](CO)N1[C@H](C#N)[C@@H]3C[C@H](C(=O)O)[C@@H]([C@@H]1C2)N3C,·,-50.9%[10 µM],·,·,·
Nc1ncnc(N2CCc3ccccc32)c1[N+](=O)[O-],0.6%,-7.4%,-1.1%,6.3,2.51µM*
Cc1ccc(/C=N/Nc2ccc3ccccc3n2)o1,-6.3%,-164.5%,8.5%,-3.3,12.6µM*
COc1ccc(S(=O)(=O)Nc2ccc(S(=O)(=O)Nc3nccs3)cc2)cc1,12.6µM*,·,·,·,·
COc1ccc(NC(=O)c2ccc3ccccc3c2)cc1NS(=O)(=O)c1ccc(F)cc1,3.1%,8.1%[10 µM],2.7%,4.5,5.1%
O=C(NCc1ccccc1Cl)C1CCN(S(=O)(=O)c2cccs2)CC1,10µM*,·,·,·,·
COc1ccc2c(c1)OC/C(=C\c1ccc(OC)c(O)c1)C2=O,·,6.31µM*,-3.2%,-22.4,·
CCOC(=O)Cc1c(C)nc2c(-c3cccc(Br)c3)c[nH]n2c1=O,-0.9%,-26.3%,-4.7%,-6.2,11.2µM*
O=C(/C=C/c1cccs1)Nc1nc(-c2ccccc2)cs1,0.2%,-20.7%[10 µM],7.5%,0.6,35.5µM*
CC(=O)c1cccc(NC(=O)Nc2ccc(C(=O)N3CCOCC3)cc2)c1,-11.8%,-8.8%[10 µM],-4.0%,2.1,10µM*
Cc1ccc(NC(=O)c2ccc(OC(=O)c3ccco3)cc2)cc1,-2.1%,-75.4%[0.074 µM],-3.2%,0.8,-16.4%
CCOC(=O)CC(CC(C)=O)C(=O)OCC (configuration not stated),·,?,7.2%,-0.1,·
COc1ccc(Oc2ccc(N/C=C3/CCCC3=O)cc2)cc1,7.8%,-35.3%[10 µM],-14.4%,6.4,17.3%
O=S(=O)(Nc1ccc2c(c1)OCCO2)c1cccs1,1.3%,-20.3%[0.074 µM],0.6%,3.3,-12.6%
CS(=O)(=O)c1ccc2nc(NC(=O)CCC(=O)c3cccs3)sc2c1,-0.2%,-11.9%[10 µM],8.8%,1.9,0.794µM*
CCC(C)(C)n1nnnc1CN1CCN(C(c2ccccc2)c2ccccc2)CC1,5.5%,11.4%[10 µM],5.4%,-10.0,14.1µM*
CN(C)c1ccc(-c2cncnc2NCCc2cnc[nH]2)cc1,·,-20.4%,2.9%,·,·
Cc1nn(-c2ccccn2)c2c1-c1nc(N)ncc1CC2,-12.0%,-57.4%,-22.6%,-8.3,11.2µM*
O=C(O)c1ccccc1C(=O)Nc1ccccc1,-12.9%,11.3%[10 µM],-4.8%,-10.5,10.4%
Cc1cccc(-n2nnnc2SCn2nnc3ccccc3c2=O)c1,15.8µM*,-25.7%,1.2%,0.7,?
CC1=C(C(=O)OCc2ccc3c(c2)OCO3)C(c2ccccc2OCc2ccccc2)NC(=O)N1 (configuration not stated),-8.9%,-46.9%,-3.9%,-10.0,?
Cc1ccc(C)c(NC(=O)CN(C)C(=O)CCN2C(=O)c3ccccc3C2=O)c1,-1.4%,-79.8%,6.7%,-14.9,14.1µM*
COc1ccc(CNC(=O)CCCNS(=O)(=O)c2cccc3nonc23)cc1,10.4%,3.55µM*,-4.1%,-1.1,3.16µM*
Cc1c(CNC2CCCC2)c(C(=O)O)c(C)n1Cc1ccccc1,-2.8%,114.7%[10 µM],-2.3%,-2.3,0.794µM*
Nc1ncnc2c1ncn2[C@@H]1O[C@H](C(=O)NC2CC2)[C@H](O)[C@H]1O,·,·,8.8%,2.5,·
CCCCC(CC)COC(=O)COc1ccc(Cl)cc1Cl (configuration not stated),·,4.9%,-1.1%,·,·
Nc1ccc(S(=O)(=O)c2ccc(N)c(N)c2)cc1,28.2µM*,-16.9%,2.8%,6.4[21.1 µM],-2.7%
O=C(Nc1nnc(-c2ccncc2)o1)c1ccc(Br)s1,1.8%,-110.3%,-7.6%,1.5,11.2µM*
COc1cc(OC)nc(-n2ncc(Br)c(Br)c2=O)n1,1.1%,·,1.1%,4.7,4.47µM*

# Source: PubChem
